{
  "source": "the supplement of paper PMC3414501",
  "note": "Structures can show the parent of a compound that is named as a salt.",
  "data": [
    {"system": "S. cerevisiae AD1-9 (efflux-pump deficient), vegetative growth in YPD", "assay": "growth sensitivity score (doubling time z-score vs DMSO controls); higher = slower growth, strongly negative scores also mark growth inhibition (complete suppression), active = hit call of the paper; in the data active = 2 or more and inactive = the rest", "outline": "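Saccharomyces cerevisiae strains BY4741 and AD1-9 were seeded in rich medium in microtiter plates at an OD600 of 0.065. Compounds were added at a 1:100 dilution of DMSO stock. Optical density was read every 15 min for 24 hours on a Tecan GENios reader. Average doubling time was the time taken to reach a set generation point divided by generation number, and the growth sensitivity score was (compound mean − DMSO-control mean)/DMSO-control SD, using eight DMSO controls per experiment.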", "values": [
      {"smiles": "CCCCc1nc(Cl)c(CO)n1Cc1ccc(-c2ccccc2-c2nnn[nH]2)cc1", "note": "[Losartan potassium] (stock concentration (mM, diluted 1:100): 9.2)", "growth sensitivity score": "-1.21 (inactive)"},
      {"smiles": "COc1ccnc(C[S+]([O-])c2nc3cc(OC(F)F)ccc3[nH]2)c1OC", "note": "(stereo not drawn) [Pantoprazole sodium] (stock concentration (mM, diluted 1:100): 10)", "growth sensitivity score": -2.1},
      {"smiles": "O=C1c2c(O)cc(O)cc2OC(c2ccc(O)c(O)c2)C1O", "note": "(stereo not drawn) [Taxifolin] (stock concentration (mM, diluted 1:100): 10.1)", "growth sensitivity score": "-0.17 (inactive)"},
      {"smiles": "CO[C@H]1/C=C/O[C@@]2(C)Oc3c(C)c(O)c4c(O)c(c(/C=N/N5CCN(C6CCCC6)CC5)c(O)c4c3C2=O)NC(=O)/C(C)=C\\C=C\\[C@H](C)[C@H](O)[C@@H](C)[C@@H](O)[C@@H](C)[C@H](OC(C)=O)[C@@H]1C", "note": "[Rifapentine] (stock concentration (mM, diluted 1:100): 10)", "growth sensitivity score": "-0.99 (inactive)"},
      {"smiles": "Cc1ncc([N+](=O)[O-])n1CC(O)CCl", "note": "(stereo not drawn) [Ornidazole] (stock concentration (mM, diluted 1:100): 10)", "growth sensitivity score": "-0.62 (inactive)"},
      {"smiles": "Clc1ccccc1C(c1ccccc1)(c1ccccc1)n1ccnc1", "note": "[Clotrimazole] (stock concentration (mM, diluted 1:100): 10)", "growth sensitivity score": "2.49 (active)"},
      {"smiles": "Cc1ccc(NC(=O)c2ccc(CN3CCN(C)CC3)cc2)cc1Nc1nccc(-c2cccnc2)n1", "note": "[Imatinib mesylate] (stock concentration (mM, diluted 1:100): 8.4)", "growth sensitivity score": "7.33 (active)"},
      {"smiles": "Cn1c(NCCN(CCO)CCCc2ccc([N+](=O)[O-])cc2)cc(=O)n(C)c1=O", "note": "[Nifekalant hydrochloride] (stock concentration (mM, diluted 1:100): 9.2)", "growth sensitivity score": "0.65 (inactive)"},
      {"smiles": "Cc1ccnc2c1NC(=O)c1cccnc1N2C1CC1", "note": "[Viramune] (stock concentration (mM, diluted 1:100): 10)", "growth sensitivity score": "-1.4 (inactive)"},
      {"smiles": "COc1nc(C)nc(Cl)c1NC1=NCCN1", "note": "[Moxonidine hydrochloride] (stock concentration (mM, diluted 1:100): 9.2)", "growth sensitivity score": "-1.22 (inactive)"},
      {"smiles": "Nc1ccn([C@@H]2CS[C@H](CO)O2)c(=O)n1", "note": "[Lamivudine] (stock concentration (mM, diluted 1:100): 9.9)", "growth sensitivity score": "-1.68 (inactive)"},
      {"smiles": "CN(CCOc1ccc(NS(C)(=O)=O)cc1)CCc1ccc(NS(C)(=O)=O)cc1", "note": "[Dofetilide] (stock concentration (mM, diluted 1:100): 10)", "growth sensitivity score": "-1.59 (inactive)"},
      {"smiles": "COCCOC(=O)C1=C(C)NC(C)=C(C(=O)OC(C)C)C1c1cccc([N+](=O)[O-])c1", "note": "(stereo not drawn) [Nimodipine] (stock concentration (mM, diluted 1:100): 10)", "growth sensitivity score": "260 (active)"},
      {"smiles": "COc1ccc(-c2cc(=O)c3c(OC)c(OC)c(OC)c(OC)c3o2)cc1OC", "note": "[Nobiletin] (stock concentration (mM, diluted 1:100): 10)", "growth sensitivity score": "3.87 (active)"},
      {"smiles": "CC(=O)[C@H]1CC[C@H]2[C@@H]3CCC4=CC(=O)CC[C@]4(C)[C@H]3CC[C@]12C", "note": "[Progesterone] (stock concentration (mM, diluted 1:100): 10)", "growth sensitivity score": "112 (active)"},
      {"smiles": "O=C(O[C@@H]1C[C@@H]2C[C@H]3C[C@H](C1)N2CC3=O)c1c[nH]c2ccccc12", "note": "[Dolasetron mesylate] (stock concentration (mM, diluted 1:100): 10.4)", "growth sensitivity score": "-0.71 (inactive)"},
      {"smiles": "COC(=O)C1=C(C)NC(C)=C(C(=O)OC(C)C)C1c1cccc2nonc12", "note": "(stereo not drawn) [Isradipine] (stock concentration (mM, diluted 1:100): 9.9)", "growth sensitivity score": "137 (active)"},
      {"smiles": "COc1ccccc1N1CCN(CCCNc2cc(=O)n(C)c(=O)n2C)CC1", "note": "[Urapidil hydrochloride] (stock concentration (mM, diluted 1:100): 10)", "growth sensitivity score": "-0.84 (inactive)"},
      {"smiles": "CC(C)[C@H](N)C(=O)OCCOCn1cnc2c(=O)nc(N)[nH]c21", "note": "[Valaciclovir hydrochloride] (stock concentration (mM, diluted 1:100): 9)", "growth sensitivity score": "-0.28 (inactive)"},
      {"smiles": "CC1=Nc2ccc(Cl)cc2S(=O)(=O)N1", "note": "[Diazoxide] (stock concentration (mM, diluted 1:100): 10)", "growth sensitivity score": "0.08 (inactive)"},
      {"smiles": "CC[C@H]1OC(=O)[C@H](C)C(=O)[C@H](C)[C@@H](O[C@@H]2O[C@H](C)C[C@H](N(C)C)[C@H]2O)[C@](C)(OC)C[C@@H](C)C(=O)[C@H](C)[C@H]2N(CCCCn3cnc(-c4cccnc4)c3)C(=O)O[C@]12C", "note": "[Telithromycin] (stock concentration (mM, diluted 1:100): 10)", "growth sensitivity score": "4.79 (active)"},
      {"smiles": "CCCCC(=O)N(Cc1ccc(-c2ccccc2-c2nnn[nH]2)cc1)[C@H](C(=O)O)C(C)C", "note": "[Valsartan] (stock concentration (mM, diluted 1:100): 10)", "growth sensitivity score": "-1.81 (inactive)"},
      {"smiles": "C[C@@H]1C[C@H]2[C@@H]3C[C@H](F)C4=CC(=O)C(Cl)=C[C@]4(C)[C@@]3(F)[C@@H](O)C[C@]2(C)[C@@]1(O)C(=O)CO", "note": "[Halometasone monohydrate] (stock concentration (mM, diluted 1:100): 10)", "growth sensitivity score": "2.32 (active)"},
      {"smiles": "COc1ccccc1OCCNCC(O)COc1cccc2[nH]c3ccccc3c12", "note": "(stereo not drawn) [Carvedilol] (stock concentration (mM, diluted 1:100): 10)", "growth sensitivity score": "50.7 (active)"},
      {"smiles": "CCC1=C[C@H]2CN(C1)Cc1c([nH]c3ccccc13)[C@@](C(=O)OC)(c1cc3c(cc1OC)N(C)[C@H]1[C@@](O)(C(=O)OC)[C@H](OC(C)=O)[C@]4(CC)C=CCN5CC[C@]31[C@@H]54)C2", "note": "[Vinorelbine bitatrate] (stock concentration (mM, diluted 1:100): 7.2)", "growth sensitivity score": -3.29},
      {"smiles": "COc1cc2nc(N3CCN(C(=O)C4CCCO4)CC3)nc(N)c2cc1OC", "note": "(stereo not drawn) [Terazosin] (stock concentration (mM, diluted 1:100): 9.5)", "growth sensitivity score": "-0.95 (inactive)"},
      {"smiles": "C[C@H]1O[C@H](O[C@H]2[C@H](O)[C@@H](O)[C@@H](O[C@H]3[C@H](O)[C@@H](O)C(O)O[C@@H]3CO)O[C@@H]2CO)[C@H](O)[C@@H](O)[C@@H]1N[C@H]1C=C(CO)[C@@H](O)[C@H](O)[C@H]1O", "note": "(stereo partly drawn) [Acarbose] (stock concentration (mM, diluted 1:100): 10)", "growth sensitivity score": -2.1},
      {"smiles": "CN1C(=O)CC[C@H]1c1cccnc1", "note": "[Cotinine] (stock concentration (mM, diluted 1:100): 10)", "growth sensitivity score": "1.38 (inactive)"}
    ]}
  ]
}
